# Shown is part of a subset that was picked to be rich in hits.
# IDE exosite FP: exo-site inhibitors of human IDE, primary screen, biochemical, fluorescence anisotropy, probe displacement. purified IDE, FL-6b probe fluorescence polarization; stronger effect = lower value. z-score at 20 µM. Insulin-degrading enzyme (Homo sapiens), P14735. actives 6.3% (n = 17,000);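 active = z-score of -3 or lower, meaning strong loss of probe binding signal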;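 also: His-tagged human IDE residues 42-1019 made in E. coli with 30 nM FL-6b probe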
# Numbers without * were called inactive; ! = not active in a repeat.
SMILES,IDE exosite FP
O=C(NC1CCCC1)N1CC(=O)N2[C@H](CO)[C@H](c3ccc(C4=CCCCC4)cc3)[C@@H]2C1,-2
OC[C@H]1[C@@H](c2ccc(-c3ccccc3)cc2)[C@@H]2CN(Cc3cncnc3)CCCCN12,-1.1
CCCC(=O)Nc1ccc2c(c1)C(=O)N(C)C[C@H](OC)[C@H](C)CN(Cc1ccc(F)cc1)[C@@H](C)CO2,-0.45
Cc1ccc(-c2ccc([C@H]3[C@H](CO)N4C(=O)CN(C(=O)c5ccncc5)C[C@@H]34)cc2)cc1,-3.2*
COCC(=O)N1CCCCN2[C@@H](CO)[C@@H](c3ccc(-c4ccc(OC)cc4)cc3)[C@@H]2C1,0.41
Cc1ccccc1-c1ccc([C@@H]2[C@@H](CO)N3C(=O)CN(C(=O)Nc4ccc(F)cc4)C[C@@H]23)cc1,-11*
CCCN1[C@@H]2c3ccc(-c4ccncc4)c(=O)n3C[C@@H]2[C@@H](CO)[C@@H]1C(=O)NCCCN1CCOCC1,-0.78
CC(=O)N(C[C@H]1N[C@H](CO)[C@@H]1c1ccc(-c2cccc(F)c2)cc1)C1CCCC1,4
COc1ccc2c3c(n(C)c2c1)[C@H](CO)N(Cc1cccnc1)CC31CCN(C(=O)NC(C)C)CC1,-3*
CCC(=O)N1[C@H](CO)[C@H]2c3ccccc3N(C(=O)Nc3ccc(Cl)cc3)C[C@H]21,-0.85
COc1cccc(CN2CC3(CCN(S(C)(=O)=O)CC3)c3c(n(C)c4cc(OC)ccc34)[C@@H]2CO)c1,-2.5
CC(C)NC(=O)N1CCCCN2[C@H](CO)[C@@H](c3ccc(C#C[C@@H](C)O)cc3)[C@H]2C1,0.065
Cc1ccc(-c2ccc([C@H]3[C@H]4CN(C(=O)c5ccncc5)CC(=O)N4[C@H]3CO)cc2)cc1,0.4
N#C[C@H]1[C@@H](c2ccccc2-c2ccccc2F)[C@H](CO)N1C(=O)C1CCOCC1,-0.42
CC(=O)N1CC(=O)N2[C@@H](CO)[C@@H](c3ccc(C#Cc4cccnc4)cc3)[C@@H]2C1,-3.9*
OC[C@H]1[C@H](c2ccc(C#Cc3ccccc3)cc2)[C@H]2CN(Cc3cncnc3)CCCCN21,-7.8*
O=C(Cc1ccccn1)N1CC(=O)N2[C@@H](CO)[C@@H](c3ccc(C#CC4CCCCC4)cc3)[C@@H]2C1,0.97
N#C[C@@H]1[C@H](c2ccc(C3=CCCC3)cc2)[C@@H](CO)N1c1nc(-c2ccccc2)cs1,0.18
COc1ccc2c3c([nH]c2c1)[C@H](CO)N(C(=O)c1cccnc1)CC31CN(Cc2ccccc2)C1,1
CC(C)NC(=O)N1CCCCN2[C@@H](CO)[C@@H](c3ccc(Br)cc3)[C@@H]2C1,0.63
C/C=C/c1ccc([C@@H]2[C@H](CO)N(S(C)(=O)=O)[C@H]2CN(CC)C(=O)CC)cc1,6.7
CN1CCCCN2[C@H](C1)[C@H](c1ccc(-c3ccc(F)cc3)cc1)[C@@H]2CO,0.11
COc1ccc(NC(=O)N2CCC3(CC2)CN(C(=O)c2cccnc2)[C@H](CO)c2[nH]c4cc(OC)ccc4c23)cc1,-1.2
COCC(=O)N1CC(=O)N2[C@H](CO)[C@H](c3ccc(C#Cc4cccnc4)cc3)[C@H]2C1,2
COc1ccccc1-c1ccc(C2[C@@H]3CN(Cc4cccc(F)c4)C[C@H]2N3)cc1 (some centres not stated),-3.2*
SMILES,IDE exosite FP
CCC(=O)N1CCCCN2[C@@H](CO)[C@@H](c3ccc(/C=C/c4ccccc4)cc3)[C@@H]2C1,-1.4
CN1CCCCN2[C@H](CO)[C@H](c3ccc(C#CC4(O)CCCC4)cc3)[C@H]2C1,3.5
Cc1ccccc1-c1ccc([C@@H]2[C@@H](CO)N3CCCCN(C(=O)NC4CCCC4)C[C@H]23)cc1,-15*
CC(C)(O)C#Cc1ccc([C@@H]2[C@H]3CN(C(=O)c4ccc(F)cc4)CCCCN3[C@H]2CO)cc1,-2.9
CO[C@H]1CN(C)C(=O)c2cc(NC(=O)c3ccc(F)cc3)ccc2OC[C@@H](C)N(C(=O)CC2CC2)C[C@@H]1C,0.6
CCS(=O)(=O)N1CC2(CN(Cc3ccccc3F)[C@@H](CO)c3[nH]c4cc(OC)ccc4c32)C1,-0.44
CCC(=O)N1[C@@H](CO)[C@@H](c2ccccc2)C12CN(C(=O)CN1CCOCC1)C2,0.9
COc1cccc(-c2ccc(C3[C@@H]4CN(S(=O)(=O)Cc5ccccc5)C[C@H]3N4)cc2)c1 (some centres not stated),-0.56
CN1CCCCN2[C@@H](CO)[C@@H](c3ccc(/C=C/c4ccccc4)cc3)[C@@H]2C1,-6.8*
CCCC#Cc1ccc2c(c1)O[C@@H](CN(C)Cc1ccccn1)[C@H](C)CN([C@H](C)CO)S2(=O)=O,-1.8
CN1C(=O)c2cc(NC(=O)Nc3ccccc3Cl)ccc2OC[C@@H]2O[C@H](CC(=O)NCCCN3CCOCC3)CC[C@@H]21,-4.7*
CCC(=O)N1CC(=O)N2[C@H](CO)[C@@H](c3ccc(C#Cc4cccnc4)cc3)[C@@H]2C1,-0.31
O=C(Nc1ccccc1F)N1CCCCN2[C@@H](CO)[C@H](c3ccc(C#Cc4cccnc4)cc3)[C@@H]2C1,-4.7*
COc1cccc(C#Cc2ccc([C@H]3[C@H](CO)N4C(=O)CN(C(=O)c5ccncc5)C[C@@H]34)cc2)c1,-8.4*
O=C(NC1CCCC1)N1CCCCN2[C@H](C1)[C@@H](c1ccc(-c3cccnc3)cc1)[C@@H]2CO,-0.83
C[C@@H](O)C#Cc1ccc([C@@H]2[C@@H](CO)N3CCCCN(S(=O)(=O)c4ccccc4)C[C@@H]23)cc1,0.48
O=C1CN(S(=O)(=O)Cc2ccccc2)C[C@H]2[C@@H](c3ccc(C#CC4CC4)cc3)[C@@H](CO)N12,3.4
Cc1ccccc1S(=O)(=O)N1CC(=O)N2[C@H](C1)[C@H](c1ccc(C#CCC(C)C)cc1)[C@@H]2CO,1.9
CO[C@@H]1CN(C)C(=O)c2ccc(NC(=O)NC(C)C)cc2OC[C@@H](C)N(Cc2ccc(-c3ccccn3)cc2)C[C@@H]1C,0.42
CCCNC(=O)N1[C@H](CO)[C@H](c2ccc(C3=CCCC3)cc2)[C@@H]1CNC(=O)CC,2.3
Cc1cccc(-c2ccc([C@H]3[C@H]4CN(S(=O)(=O)c5cn(C)cn5)CCCCN4[C@H]3CO)cc2)c1,1.4
COc1ccc([C@@H]2CC=CC[C@@H](C)Oc3ccccc3C(=O)N(C)[C@@H](C(C)C)C(=O)N2)c(OC)c1 (mixture of isomers),-0.61
COc1cccc(-c2ccc([C@@H]3[C@H]4CN(C(=O)CN5CCOCC5)CC(=O)N4[C@H]3CO)cc2)c1,-5.5*
Cc1noc(C)c1S(=O)(=O)Nc1ccc2c(c1)CC(=O)N([C@@H](C)CO)C[C@@H](C)[C@@H](CN(C)Cc1ccc(Oc3ccccc3)cc1)O2,0.55
COc1ccc2c3c(n(C)c2c1)[C@H](CO)NCC31CN(S(=O)(=O)c2ccc(C)cc2)C1,0.13
CCCC#Cc1ccc([C@H]2[C@@H](CO)N3C(=O)CN(S(=O)(=O)Cc4ccccc4)C[C@H]23)cc1,3
O=C(c1cccnc1)N1CC(=O)N2[C@@H](CO)[C@H](c3ccc(-c4cccnc4)cc3)[C@@H]2C1,-0.79
CCC(=O)N1CCCCN2[C@H](CO)[C@@H](c3ccc(C#CCOC)cc3)[C@@H]2C1,2.4

# Screening data as filed in PubChem.
